Most compounds without a hit are left out; they make up all but 5.9% or so of the library.
RORgamma inh – blocks mouse ROR gamma transcriptional activity | P51450 | Drosophila S2 Gal4-RORgamma UAS-luciferase reporter, 20 h | Potency, µM (series often up to 53.6 µM), inactives show top-dose activity change, negative = inhibition, usual class: inhibitors | AID 2551 | 5.4% of 310,000 active; further: on the % scale 0 is the no-effect control and ±100 the full control effect; nearly all actives have a fitted effect of over 60% in size
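Stable Schneider cell line, Gal4 DNA-binding domain fused to ROR gamma, UAS-luciferase. Cmpd 1 hr RT → CuSO4 700 uM final → 20 hr RT → luciferase reagent 10 min → luminescence.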
VP16 counter – counter-screen for ROR gamma inhibitors: Gal4-VP16 reporter; Potency, µM (series often up to 53.6 µM), for inactives: at the top dose activity, negative = inhibition, most hits filed as inhibitors; 3.5% of 310,000 active; Drosophila S2 Gal4-VP16 UAS-luciferase, luminescence, 20 h;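 further: Gal4-VP16 expression switched on by copper sulfate through the metallothionein promoter; on the % scale 0 is the no-effect control and ±100 the full control effect; nearly all actives have a fitted effect of over 50% in size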
GLP1R ag – agonists of human GLP-1 receptor | HEK293 GLP-1R CRE-luciferase, luminescence, 4-6 h; cells express a hypersensitive GLP-1R form | Potency, µM (highest dose often 45.6 µM), without a hit: top-dose activation, hits mostly activators | P43220 | 0.007% of 380,000 active; further: % of control where 0% means no effect
Target sequence (P43220 whole entry, looked up): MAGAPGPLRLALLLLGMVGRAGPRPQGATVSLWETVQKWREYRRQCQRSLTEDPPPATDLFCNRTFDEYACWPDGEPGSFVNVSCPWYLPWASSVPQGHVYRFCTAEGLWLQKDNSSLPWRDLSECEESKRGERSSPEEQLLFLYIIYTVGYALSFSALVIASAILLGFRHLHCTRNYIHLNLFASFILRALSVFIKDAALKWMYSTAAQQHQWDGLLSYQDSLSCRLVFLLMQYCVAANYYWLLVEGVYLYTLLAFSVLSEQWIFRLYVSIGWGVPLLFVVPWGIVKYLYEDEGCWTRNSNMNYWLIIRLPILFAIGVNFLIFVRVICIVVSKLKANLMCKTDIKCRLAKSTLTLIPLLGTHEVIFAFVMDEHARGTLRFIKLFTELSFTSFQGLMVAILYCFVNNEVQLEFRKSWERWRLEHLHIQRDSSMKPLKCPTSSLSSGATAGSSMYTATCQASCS
GLP-1R inv ag – GLP-1 receptor (human) inverse agonism; Potency, µM (series often up to 38.3 µM), for inactives: at the highest dose activity change, negative = inhibition, most hits filed as inhibitors; P43220; 1.6% of 410,000 active; HEK293 GLP-1R CRE-luciferase, luminescence, 24 h; GLP-1R form is constitutively active; further: on the % scale 0 is the no-effect control and ±100 the full control effect; nearly all actives have a fitted effect of over 55% in size
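Readout was luciferase luminescence, measured 12 min after detection reagent at room temperature. Beforehand, GLP-1R reporter HEK293 cells had sat 12 h, then received compounds for 24 hr at 37 deg C.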
HEK293 tox – cytotoxic in the GLP-1 receptor inverse agonist counter-screen. HEK293 cAMP-luciferase reporter cells, luminescence, 24 h. Potency, µM (series often up to 38.3 µM), for the others: at the highest dose activity change, negative = inhibition, hits mostly inhibitors. 0.13% of 410,000 active;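 further: loss of luciferase light is scored as toxicity; on the % scale 0 is the no-effect control and ±100 the full control effect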
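MLSMR compounds, 24 hr on cells at 37 deg C/5% CO2; luminescence after luciferase reagent (12 min RT). Inhibition counted as the undesired cytotoxic outcome.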
* = called active by the depositor; ? = inconclusive; . = no result given; [ ] = dose if it differs, or a comment. The call rests on the fitted dose curve; in most records, active means well fitted curve in the direction sought with a large enough effect; inconclusive means small, poorly fitted or top-dose-only effect, or another doubt; inactive means no such curve, though single readings can be large; an effect the other way counts as inactive or inconclusive. Potency means the concentration at half of the fitted maximal effect.

SMILES	RORgamma inh	VP16 counter	GLP1R ag	GLP-1R inv ag	HEK293 tox
O=C(CCNS(=O)(=O)c1ccc(Br)s1)Nc1ccc(Br)cc1	.	.	.	?	-21.6%
NC(=S)N/N=C\c1c(OCc2ccccc2Cl)ccc2ccccc12	1.12µM*	3.16µM*	14.5%	?	?
CC1=C(C(=O)OC2CCCCC2)C(c2ccco2)C2=C(CC(C)(C)CC2=O)N1 (configuration not stated)	9.1%	-1.9%	1.2%	8.91µM*	4.4%
COc1ccccc1C(=O)CC(=O)c1ccccc1	10µM*	-67.7%	7.2%	?	6.3%
CCNC(=S)NS(=O)(=O)c1ccc(CC)cc1	12.6µM*	?	5.3%	0.0%	10.1%
Cc1ccc(CN2CCCn3nc(C(=O)NCCc4ccc(Cl)cc4)cc3C2=O)cc1	.	.	.	-22.3%	2.0%
O=C(N/N=C/c1ccc(Sc2ccccn2)o1)c1cc2ccccc2cc1O	15.8µM*	18.5%[0.365 µM]	-4.9%	-3.6%	-12.9%
CCOc1ccc(-n2nc3cc(C)c(N)cc3n2)cc1	10µM*	-27.3%	-5.3%	-49.8%	7.1%
NCC1O[C@@H](OC2C(N)C[C@H](N)[C@@H](O[C@H]3OC(CO)C(O)C(N)C3O)C2O)C(N)C(O)C1O (some centres not stated)	-5.3%	-0.8%	-1.7%	.	.
COc1ccccc1C(=O)N/C(N)=N/c1nc2ccccc2o1	8.91µM*	?	14.5%	12.5%	-0.2%
N#Cc1c(N)n[nH]c1-c1cc2c([nH]1)CCCC2	?	-7.4%	3.2%	0.0%	10.1%
CN(C)C1(CNC(=O)COc2ccc([N+](=O)[O-])cc2)CCCCC1	.	.	.	-4.5%	4.0%
CCOc1ccccc1/C=N/Nc1ccnc(=O)[nH]1	-30.1%	3.3%	16.5%	-19.1%	?
C[C@]12CC[C@@H]3c4ccc(O)cc4CC[C@H]3[C@@H]1C[C@H](O)C2O (some centres not stated)	9.3%[10 µM]	2.8%	5.6%	.	.
C[C@H](c1ccccc1)N1C(=O)[C@H]2[C@@H]3[C@H](O)[C@H](O)CC(=O)[C@H]3CC[C@H]2C1=O	-0.9%[10 µM]	-3.0%[10 µM]	.	.	.
COC(=O)Cc1ccc(NC(=S)N2CCN(c3cc(Cl)ccc3C)CC2)cc1	12.6µM*	?	1.7%	-13.2%[7.66 µM]	24.6%[7.66 µM]
Oc1c(Br)cc(Br)cc1/C=N/n1c(-c2ccccc2)n[nH]c1=S	?	?	4.1%	?	3.7%
Cc1cn2c(=O)cc(COC(=O)c3ccc(NC(=O)c4ccccc4C)cc3)nc2s1	.	.	.	13.9%	1.0%
CC(C)CCn1c(COc2ccccc2)n[nH]c1=S	1.12µM*	?	-0.5%	-6.6%	-1.7%
C/C(=N/Nc1nc(C)cc(C)n1)c1ccc(Br)cc1	7.94µM*	7.94µM*	6.5%	?	?
CCCC(=O)O[C@@H]1C[C@@H](C)N(C(=O)c2ccccc2)c2ccc(C)cc21	1.7%	-1.2%	-0.6%	10µM*	-2.1%
CN(C(=O)c1ccc(Cl)cc1)C1CCS(=O)(=O)C1 (configuration not stated)	.	.	-7.6%	6.4%	-5.2%
COc1ccc(C2C3C=CCCC3(C)C(=O)N2Cc2ccccc2)cc1Cl (configuration not stated)	31.1%	-16.5%	.	.	.
CCOC(=O)N1CCN([N+]([O-])=NOc2cc(O/N=[N+](\[O-])N(CC)CC)c([N+](=O)[O-])cc2[N+](=O)[O-])CC1	39.1%	28.3%	.	.	.
COCCCNC(=S)Nc1ccc(C)cc1	?	-18.6%	-1.0%	5.6%	-4.7%
O=C(Nc1ccc(S(=O)(=O)N2CCCCC2c2cccnc2)cc1)c1ccc(Br)cc1 (configuration not stated)	.	.	.	10µM*	-19.5%
Cc1cccnc1NC(=S)NCCc1ccccc1	2.82µM*	10µM*	?	?	?
Cc1ccccc1Cn1c(=O)n(CCCCCC(=O)NCc2ccc3c(c2)OCO3)c(=O)c2sccc21	.	.	.	6.6%	9.6%

High-throughput results: PubChem BioAssay, National Center for Advancing Translational Sciences (NCATS)
